# Measured values published in PubChem BioAssay (NCATS).
# Inconclusive results are not listed. The source made the active and inactive calls. Unless noted, calls come from the whole dose curve; as a rule, active = well fitted curve in the direction sought with a large enough effect; inconclusive = small, poorly fitted or top-dose-only effect, or another doubt; inactive = no such curve, though single readings can be large; an effect the other way counts as inactive or inconclusive.
# Assays:
# [1] = target: Peroxisome proliferator-activated receptor gamma (Homo sapiens) (UniProt P37231); test: qHTS assay for small molecule agonists of peroxisome proliferator-activated receptor gamma signaling (AID 588536; active = well fitted curve in the direction sought with a large enough effect in the signal ratio, with a control signal flat, not every such curve was filed as active; the % refers to the signal ratio;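 note: 0% = DMSO basal wells and 100% = rosiglitazone at 2 µM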)
# Peroxisome proliferator-activated receptor gamma (Homo sapiens), sequence (P37231 whole entry, looked up): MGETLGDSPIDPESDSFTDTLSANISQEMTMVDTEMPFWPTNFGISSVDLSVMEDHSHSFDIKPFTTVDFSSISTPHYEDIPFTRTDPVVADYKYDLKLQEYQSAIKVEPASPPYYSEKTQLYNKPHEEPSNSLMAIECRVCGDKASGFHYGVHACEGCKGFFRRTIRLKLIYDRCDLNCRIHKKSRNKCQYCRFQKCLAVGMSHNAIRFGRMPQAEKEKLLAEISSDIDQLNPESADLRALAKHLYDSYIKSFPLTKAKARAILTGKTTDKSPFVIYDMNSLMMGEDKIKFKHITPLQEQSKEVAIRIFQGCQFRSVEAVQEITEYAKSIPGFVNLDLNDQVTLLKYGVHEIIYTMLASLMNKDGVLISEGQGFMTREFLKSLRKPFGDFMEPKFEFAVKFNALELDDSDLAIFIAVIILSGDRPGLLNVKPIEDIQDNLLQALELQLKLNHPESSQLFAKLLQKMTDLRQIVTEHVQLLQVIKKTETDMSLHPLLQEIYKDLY
# Method in brief: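 HEK293 UAS-bla reporter line, 1% charcoal/dextran FBS; titration, 16 h, 37 C; CCF4 loading 2 h RT; fluorescence 460/530 nm. Normalized to rosiglitazone 2 uM = 100%, DMSO = 0%.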
# [2] = qHTS assay for small molecule agonists of retinoid X receptor alpha signaling (AID 588544; calls by dose curve;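 for activation: 0% = DMSO basal wells and 100% = reference agonist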); conditions: HEK293T RXRa-UAS-bla, beta-lactamase reporter, 18 h; 530 nm emission
# [3] = target: Retinoic acid receptor RXR-alpha (Homo sapiens) (UniProt P19793); test: as above
# Retinoic acid receptor RXR-alpha (Homo sapiens), sequence (P19793 whole entry, looked up): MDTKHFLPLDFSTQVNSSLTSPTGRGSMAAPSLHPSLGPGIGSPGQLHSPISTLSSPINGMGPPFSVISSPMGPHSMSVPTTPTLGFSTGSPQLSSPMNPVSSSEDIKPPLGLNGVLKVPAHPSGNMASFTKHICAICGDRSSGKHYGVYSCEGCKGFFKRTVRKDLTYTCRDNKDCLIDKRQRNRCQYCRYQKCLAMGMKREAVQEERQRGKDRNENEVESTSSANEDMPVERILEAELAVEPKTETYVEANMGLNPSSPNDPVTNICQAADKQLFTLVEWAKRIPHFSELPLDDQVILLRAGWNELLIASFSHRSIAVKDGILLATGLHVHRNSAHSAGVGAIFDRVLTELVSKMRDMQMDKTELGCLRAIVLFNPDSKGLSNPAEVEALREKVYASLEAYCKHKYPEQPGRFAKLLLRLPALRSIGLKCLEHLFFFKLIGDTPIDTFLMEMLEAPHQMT
# [4] = target: Thyroid hormone receptor beta (Homo sapiens) (UniProt P10828); test: qHTS assay for small molecule agonists of thyroid hormone receptor beta signaling (AID 588545; calls by dose curve)
# Thyroid hormone receptor beta (Homo sapiens), sequence (P10828 whole entry, looked up): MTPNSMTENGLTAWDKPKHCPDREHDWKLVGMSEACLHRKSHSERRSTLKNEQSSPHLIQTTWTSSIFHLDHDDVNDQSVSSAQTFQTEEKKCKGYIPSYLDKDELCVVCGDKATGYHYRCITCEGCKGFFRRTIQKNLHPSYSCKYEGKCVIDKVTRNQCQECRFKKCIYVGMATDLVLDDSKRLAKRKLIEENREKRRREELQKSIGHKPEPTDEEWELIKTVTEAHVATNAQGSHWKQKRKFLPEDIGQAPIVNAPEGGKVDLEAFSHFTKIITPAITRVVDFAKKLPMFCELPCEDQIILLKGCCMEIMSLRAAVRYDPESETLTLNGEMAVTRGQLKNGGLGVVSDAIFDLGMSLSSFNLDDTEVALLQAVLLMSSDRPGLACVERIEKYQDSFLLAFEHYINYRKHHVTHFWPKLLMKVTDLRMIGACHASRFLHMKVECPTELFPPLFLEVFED
# Method in brief: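 Cells (2500/well) were seeded, incubated 4 hrs at 37 C, dosed with a compound series, incubated 18 hrs, loaded with CCF4 dye for 2 hrs at RT, then read for fluorescence. Data were scaled between DMSO (0%) and 10 nM T3 (100%).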
# [5] = qHTS assay for small molecule antagonists of retinoid X receptor alpha signaling (AID 588546; active = well fitted inhibition curve with a large enough effect in the signal ratio, with a control signal flat, not every such curve was filed as active; the % refers to the signal ratio;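 note: cells stimulated with 9-cis-retinoic acid as agonist; % is set by controls: 0 for no effect and ±100 for the full control effect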); conditions: HEK293T RXRa-UAS-bla, beta-lactamase ratio, antagonist mode; measured here: W530 green channel, cytotoxicity proxy
# Method in brief: (§1)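 Beta-lactamase reporter inhibition, read as CCF4 fluorescence ratio (ex 405, em 460/530 nm) after 2 h at RT. HEK293T UAS-bla cells, 2500/well, were stimulated with 9-cis-RA at 500 or 100 nM final alongside test compound for 18 h at 37 C.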
# [6] = target: Retinoic acid receptor RXR-alpha (Homo sapiens) (UniProt P19793); test: as above; conditions: HEK293T RXRa-UAS-bla, beta-lactamase ratio, antagonist mode
# Method in brief: as §1
# [7] = target: Thyroid hormone receptor beta (Homo sapiens) (UniProt P10828); test: qHTS assay for small molecule antagonists of thyroid hormone receptor beta signaling (AID 588547; active = well fitted inhibition curve with a large enough effect in the signal ratio, with a control signal flat, not every such curve was filed as active; the % refers to the signal ratio;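 note: cells stimulated with 0.4 nM T3 agonist during compound exposure; series mostly up to about 77 µM; % is set by controls: 0 for no effect and ±100 for the full control effect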); conditions: TR-UAS-bla HEK293, beta-lactamase ratio, antagonist mode, 18 h
# Method in brief: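 TR-UAS-bla GripTite HEK293 cells in 2% charcoal/dextran FBS medium; compounds 0.59 nM to 92 uM with T3 at 0.4nM final, 18 h at 37 C. Beta-lactamase read by CCF4 fluorescence (460/530 nm); Hill fits gave IC50 and efficacy.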
# [8] = target: Voltage-gated inwardly rectifying potassium channel KCNH2 (Homo sapiens) (UniProt Q12809); test: qHTS Assay for Small Molecule Inhibitors of the Human hERG Channel Activity (AID 588834);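 note: top concentration of the series differs between compounds; % is set by controls: 0 for no effect and ±100 for the full control effect; lower thallium flux fluorescence means stronger hERG block; nearly all actives have a fitted effect of over 50% in size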
# Voltage-gated inwardly rectifying potassium channel KCNH2 (Homo sapiens), sequence (Q12809 whole entry, looked up): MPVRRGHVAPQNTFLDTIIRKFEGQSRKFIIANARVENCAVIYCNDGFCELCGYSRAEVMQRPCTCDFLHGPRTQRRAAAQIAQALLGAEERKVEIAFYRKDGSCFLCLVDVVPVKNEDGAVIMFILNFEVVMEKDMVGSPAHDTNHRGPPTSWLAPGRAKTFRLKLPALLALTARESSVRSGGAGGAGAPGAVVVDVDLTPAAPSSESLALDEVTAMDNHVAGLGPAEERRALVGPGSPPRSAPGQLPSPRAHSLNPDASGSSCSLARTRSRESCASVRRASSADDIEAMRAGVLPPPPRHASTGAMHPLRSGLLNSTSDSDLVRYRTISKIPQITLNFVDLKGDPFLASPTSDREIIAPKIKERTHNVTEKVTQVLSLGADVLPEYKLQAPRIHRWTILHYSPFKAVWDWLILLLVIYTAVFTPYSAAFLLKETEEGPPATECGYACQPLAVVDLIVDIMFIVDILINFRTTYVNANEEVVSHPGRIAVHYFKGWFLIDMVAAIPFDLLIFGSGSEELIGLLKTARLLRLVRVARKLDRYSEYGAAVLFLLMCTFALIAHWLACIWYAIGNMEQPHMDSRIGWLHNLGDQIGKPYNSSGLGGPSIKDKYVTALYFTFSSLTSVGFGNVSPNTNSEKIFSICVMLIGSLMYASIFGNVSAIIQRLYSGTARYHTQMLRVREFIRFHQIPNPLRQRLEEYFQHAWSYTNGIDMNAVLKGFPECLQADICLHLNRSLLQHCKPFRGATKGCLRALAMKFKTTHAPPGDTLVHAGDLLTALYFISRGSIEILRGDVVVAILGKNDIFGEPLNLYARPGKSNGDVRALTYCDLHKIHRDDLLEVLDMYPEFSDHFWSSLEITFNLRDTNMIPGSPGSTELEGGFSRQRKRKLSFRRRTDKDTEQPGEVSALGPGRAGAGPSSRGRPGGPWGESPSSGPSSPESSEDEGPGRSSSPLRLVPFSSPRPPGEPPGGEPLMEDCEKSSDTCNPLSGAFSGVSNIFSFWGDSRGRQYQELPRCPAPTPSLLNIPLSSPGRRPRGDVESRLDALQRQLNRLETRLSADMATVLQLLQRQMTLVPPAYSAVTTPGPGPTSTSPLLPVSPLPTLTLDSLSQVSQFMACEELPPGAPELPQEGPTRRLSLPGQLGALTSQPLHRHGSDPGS
# Method in brief: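 Kinetic FDSS fluorescence; U2OS + hERG BacMam (~100 virus particles/cell); FluxOR Tl+ flux; ~10 min cpd; AC50 (Hill).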
# [9] = qHTS assay for small molecule activators of the p53 signaling pathway (AID 651743; active = well fitted activation curve with a large enough effect in the signal ratio, not every such curve was filed as active; the % refers to the signal ratio; note: series mostly up to about 92 µM; % of control where 0% means no effect); conditions: HCT-116 p53RE-bla, beta-lactamase FRET ratio, 16 h; activation: stronger effect = higher value
# Method in brief: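 HCT-116 p53RE-bla, 4,000 cells/well; 5 h settle; cpd/DMSO 16 h, 37 C; LiveBLAzer B/G 2 h RT; fluorescence intensity.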
# [10] = qHTS assay for small molecule activators of the nuclear factor-kappa B (NF-kB) signaling pathway (AID 651749; active = well fitted activation curve with a large enough effect in the signal ratio; the % refers to the signal ratio; note: series mostly up to about 77 µM; % of control where 0% means no effect); conditions: NF-kB-bla ME-180 cells, beta-lactamase FRET ratio, 16 h; stronger effect = higher value
# Method in brief: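 Incubation lasted 16 hr at 37C in 5% CO2 after 23 nL compound addition to ME-180 NF-kB-bla cells. Activation appears as beta-lactamase-mediated FRET loss.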
# [11] = qHTS assay for small molecule disruptors of the mitochondrial membrane potential - 1 hr assay (AID 651754; calls by dose curve; note: potency is the fitted concentration of half-maximal effect; nearly all actives have a fitted effect of over 35% in size)
# Method in brief: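 Steps: seed HepG2 cells and let attach overnight; pin-transfer compound or vehicle; incubate 1 hr at 37C; add Mito-MPS dye for 30 min; read two-channel fluorescence for monomer and aggregate forms.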
# [12] = qHTS assay for small molecule disruptors of the mitochondrial membrane potential - 5 hr assay (AID 651755; calls by dose curve; note: potency is the fitted concentration of half-maximal effect; nearly all actives have a fitted effect of over 40% in size)
# Method in brief: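 HepG2 cells (2,000/well), attached overnight, exposed to compound 5 hr at 37C, then Mito-MPS dye 30 min. Fluorescence read for monomers (490/535 nm) and aggregates (540/590 nm).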
# [13] = target: Tumor necrosis factor (Homo sapiens) (UniProt P01375); test: qHTS assay to identify small molecules that stimulate Tumor Necrosis Factor-alpha (TNF-alpha) secretion (AID 651757; active = well fitted curve in the direction sought with a large enough effect in the signal ratio; the % refers to the signal ratio; note: 0% is about no effect)
# Tumor necrosis factor (Homo sapiens), sequence (P01375 whole entry, looked up): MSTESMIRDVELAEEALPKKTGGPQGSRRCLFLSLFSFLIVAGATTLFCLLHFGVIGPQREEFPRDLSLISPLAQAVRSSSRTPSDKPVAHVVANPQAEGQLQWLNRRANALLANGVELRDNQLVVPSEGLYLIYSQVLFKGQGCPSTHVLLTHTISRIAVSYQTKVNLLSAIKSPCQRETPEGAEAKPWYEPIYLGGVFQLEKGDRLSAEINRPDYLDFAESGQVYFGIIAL
# Method in brief: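 Secreted TNF-alpha from compound-treated THP-1 cells (17 hrs, 37 C) was quantified with a homogeneous time-resolved fluorescence antibody assay.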
# [14] = qHTS assay for environmental chemicals that activate the Aryl hydrocarbon Receptor (AhR) signaling pathway (AID 651777); conditions: 1A2-DRE human hepatoma cells, luciferase, 24 h; activation: stronger effect = higher value; note: potency is the fitted concentration of half-maximal effect; nearly all actives have a fitted effect of over 15% in size
# Method in brief: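 Reporter gene assay: hepatoma cells with DRE/CYP1A2-luciferase, 24 hr compound incubation at 37 C, 5% CO2, luminescence after One-Glo (30 min, RT).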
# [15] = target: Peroxisome proliferator-activated receptor alpha (Homo sapiens) (UniProt Q07869); test: qHTS assay for small molecule agonists of the peroxisome proliferator-activated receptor alpha (PPARalpha) signaling pathway (AID 651778); conditions: PathHunter PPARalpha complementation, chemiluminescence, 6 h; stronger effect = higher value; note: % of control where 0% means no effect
# Peroxisome proliferator-activated receptor alpha (Homo sapiens), sequence (Q07869 whole entry, looked up, the tested form may be a part): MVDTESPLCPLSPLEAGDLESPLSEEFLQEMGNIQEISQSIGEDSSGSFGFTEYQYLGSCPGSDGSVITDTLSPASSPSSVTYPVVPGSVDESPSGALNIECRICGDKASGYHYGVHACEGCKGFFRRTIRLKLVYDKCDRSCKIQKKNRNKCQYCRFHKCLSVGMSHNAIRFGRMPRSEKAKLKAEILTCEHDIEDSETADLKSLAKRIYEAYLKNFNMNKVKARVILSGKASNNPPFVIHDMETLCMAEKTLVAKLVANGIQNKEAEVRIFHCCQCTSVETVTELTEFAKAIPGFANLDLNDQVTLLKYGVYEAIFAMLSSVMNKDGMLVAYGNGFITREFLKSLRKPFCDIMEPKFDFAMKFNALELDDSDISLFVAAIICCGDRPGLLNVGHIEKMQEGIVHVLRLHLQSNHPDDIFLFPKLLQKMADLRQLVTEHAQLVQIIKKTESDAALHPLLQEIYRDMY
# Method in brief: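 Enzyme-fragment complementation assay in which ligand-bound PPARalpha translocates and forms an active enzyme that generates chemiluminescence. Cells were plated overnight, exposed to compound for 6 hr at 37 C, and then given detection reagent for 60 min at room temperature.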
# [16] = target: Nuclear receptor ROR-gamma (Homo sapiens) (UniProt P51449); test: qHTS assay for small molecule antagonists of the retinoid-related orphan receptor gamma (ROR-gamma) signaling pathway (AID 651802);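 note: CHO cells with doxycycline-induced ROR-gamma expression; series mostly up to about 92 µM; % is set by controls: 0 for no effect and ±100 for the full control effect; nearly all actives have a fitted effect of over 60% in size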
# Nuclear receptor ROR-gamma (Homo sapiens), sequence (P51449 whole entry, looked up): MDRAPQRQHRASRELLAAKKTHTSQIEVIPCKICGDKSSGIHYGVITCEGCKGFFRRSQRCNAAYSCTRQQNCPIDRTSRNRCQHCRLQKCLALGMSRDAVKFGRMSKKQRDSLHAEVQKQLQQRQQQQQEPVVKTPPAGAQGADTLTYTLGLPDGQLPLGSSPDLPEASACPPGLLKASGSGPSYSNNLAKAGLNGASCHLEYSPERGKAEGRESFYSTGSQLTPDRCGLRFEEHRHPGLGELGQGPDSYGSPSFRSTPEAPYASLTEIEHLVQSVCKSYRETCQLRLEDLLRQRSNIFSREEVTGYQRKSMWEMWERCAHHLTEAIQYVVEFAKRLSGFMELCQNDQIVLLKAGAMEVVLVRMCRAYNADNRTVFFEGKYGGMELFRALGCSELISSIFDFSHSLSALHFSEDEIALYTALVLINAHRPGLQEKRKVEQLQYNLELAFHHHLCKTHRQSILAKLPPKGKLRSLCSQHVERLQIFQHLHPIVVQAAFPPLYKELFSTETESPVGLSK
# Method in brief: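 Antagonism is scored as a fall in luminescence from a RORE-luciferase reporter in CHO cells expressing ROR under a TET-inducible promoter, measured 16hr after doxycycline induction in the presence of compound.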
# [17] = qHTS assay for small molecule antagonists of the retinoid-related orphan receptor gamma (ROR-gamma) signaling pathway - cell viability counter screen (AID 720652; active = well fitted curve in the direction sought with a large enough effect in the repeat runs; an effect the other way counts as inactive or inconclusive;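 note: CHO reporter cells with doxycycline-induced ROR-gamma expression; series mostly up to about 92 µM; compound exposure lasted 16 hr before ATP read; % is set by controls: 0 for no effect and ±100 for the full control effect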)
# Method in brief: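 Cytotoxicity is quantified via intracellular ATP (CellTiter-Glo luminescence) in doxycycline-induced CHO ROR response element-luciferase reporter cells treated with compound for 16 hr at 37 C, 5% CO2.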
# [18] = qHTS assay for small molecule agonists of the antioxidant response element (ARE) signaling pathway measured by Nrf2-dependant transcriptional activity - cell viability counter screen (AID 720653; active = well fitted curve in the direction sought with a large enough effect in the repeat runs; an effect the other way counts as inactive or inconclusive; note: % is set by controls: 0 for no effect and ±100 for the full control effect); conditions: ARE-bla HepG2 viability, CellTiter-Glo ATP luminescence, 16 h; stronger effect = lower value
# Method in brief: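 ARE-bla HepG2 cells treated with compounds for 16 h at 37C; this counter screen measures viability as intracellular ATP by CellTiter-Glo luminescence after 30 min at room temperature.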
# [19] = qHTS assay for cell viability of HEK293 cells (AID 743288); conditions: ATP luminescence (CellTiter-Glo), 18 h, stronger effect = lower value; note: % is set by controls: 0 for no effect and ±100 for the full control effect; nearly all actives have a fitted effect of over 50% in size
# Method in brief: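 Total intracellular ATP, measured with a luciferase-coupled reagent, indicates the number of viable HEK293 cells. Exposure to test chemicals lasts 18 h at 37 C in 1,536-well format at 2,000 cells/well.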
# [20] = qHTS assay for cell viability of the p53RE-bla HCT-116 cell line (AID 743292); note: % is set by controls: 0 for no effect and ±100 for the full control effect; nearly all actives have a fitted effect of over 55% in size
# Method in brief: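 ATP-based luminescence, 16 h compound exposure at 37 C, p53RE-bla HCT-116 cells at 4,000/well.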
# [21] = target: Calcium and integrin-binding protein 1 (Homo sapiens) (UniProt Q99828); test: Primary qHTS for Identification of Calcium Integrin Binding Protein 1 (CIB1) Competitor (AID 1508620)
# Calcium and integrin-binding protein 1 (Homo sapiens), sequence (Q99828 whole entry, looked up): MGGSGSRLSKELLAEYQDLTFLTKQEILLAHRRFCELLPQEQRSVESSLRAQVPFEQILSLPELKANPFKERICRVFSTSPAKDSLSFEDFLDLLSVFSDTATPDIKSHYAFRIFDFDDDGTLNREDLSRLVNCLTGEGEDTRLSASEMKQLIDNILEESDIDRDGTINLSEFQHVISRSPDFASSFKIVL
# Method in brief: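 Fluorescence polarization competition: GST-tagged CIB1 (1 uM final) preincubated with compound 15 min at room temperature, then FITC-labelled alphaIIb peptide (100 nM final) added. After 15 min at room temperature, polarization read at Ex 480/Em 540.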
structure (smiles),measurement,setting,value
O=C(Nc1ccccc1)Nc1ccccc1,outcome,[1],inactive
same,max response,[2],-6.23%
same,outcome,[3],inactive
same,outcome,[4],inactive
same,max response,[5],-7.85%
same,max response,[6],-1.03% (inactive)
same,activity change % (negative = inhibition),[7],-2.58% (inactive)
same,Potency,[8],inactive
same,activation,[9],-2.22% (inactive)
same,activation,[10],0.321% (inactive)
same,Potency,[11],10.6 µM (active)
same,Potency,[12],13.3 µM (active)
same,Potency,[13],inactive
same,Potency,[14],12.6 µM (active)
same,max response,[15],-3.47% (inactive)
same,outcome,[16],inactive
same,outcome,[17],inactive
same,max response,[18],-0.927% (inactive)
same,max response,[19],-16.1% (inactive)
same,Potency,[20],inactive
same,Potency,[21],inactive
